This note sets out measurements from PubChem BioAssay (NCATS).

SMILES strings stand for the structures. Several values for one entry are separate records, joined by “and”; a condition that tells them apart may be missing. Equal entries are not always repeated. Results filed as inconclusive are left out. A number with no mark means an inactive call. Activity calls are given as the source filed them. Calls follow the shape of the dose curve; as a rule, active = well fitted curve in the direction sought with a large enough effect; inconclusive = small, poorly fitted or top-dose-only effect, or another doubt; inactive = no such curve, though single readings can be large; an effect the other way counts as inactive or inconclusive.

Assay [1] can be described thus: Viability qHTS for spleen associated tyrosine kinase inhibitor (SYKi) drug resistant MV4-11 cells (AID 1963824). Also: nearly all actives have a fitted effect of over 35% in size. Also: potency is read from the fitted curve at half-maximal effect. The settings on record: SYKi-resistant MV4-11 viability, CellTiter-Glo, 72 h; series mostly up to 45 µM. The procedure, abridged:
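SYK-inhibitor-resistant MV4-11 AML cells were seeded at 500 per well onto compound and cultured 72 hours (37 °C, 5% CO2). CellTiter-Glo was then added, and after 10 min at room temperature, luminescence gave viability.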
Background: Quantitative high-throughput screening tests each substance at several concentrations.

The nature of assay [2]: Quantitative highthroughput screen to assess conditional lethalithy of NOMO1 cells grown in RPMI1640 with untreated serum (RPMI+s) (AID 1963876). Also: nearly all actives have a fitted effect of over 35% in size. Also: potency is read from the fitted curve at half-maximal effect.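 As to Viability: 100% = DMSO wells and 0% = empty wells without cells.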 The settings on record: NOMO1 AML cells in RPMI+serum, CellTiter-Glo viability, 48 h; series mostly up to 45.8 µM. The procedure, abridged:
(§1)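 Each medium arm—HPLM with 10% dialyzed FBS, or RPMI1640 with 5 mM glucose and 10% untreated or dialyzed FBS—was screened against an 11-point, 3-fold compound titration for 48 h at 37 °C, with CellTiter-Glo luminescence as endpoint.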

A short description of assay [3]: Quantitative highthroughput screen to assess conditional lethalithy of NOMO1 cells grown in RPMI1640 with dialyzed fetal bovine serum (RPMI+ds) (AID 1963877).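 Also: 100% = DMSO control wells and 0% = empty wells; nearly all actives have a fitted effect of over 30% in size.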 The following applies: NOMO1 in RPMI+dialyzed FBS viability, ATP luminescence, 48 h; series mostly up to 45.8 µM. The procedure, abridged: as §1
Assay [4] in a line: Quantitative highthroughput screen to assess conditional lethalithy of NOMO1 cells grown in Human Plasma-Like Medium with dialyzed fetal bovine serum (HPLM+ds) (AID 1963878).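 Also: 100% = DMSO wells and 0% = empty wells on each plate; nearly all actives have a fitted effect of over 35% in size.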 The following applies: NOMO1 AML cells in HPLM+ds, CellTiter-Glo viability, 48 h; series mostly up to 45.8 µM. The procedure, abridged: as §1
(In general: ATP-based viability assays read luminescence as a measure of living cells.)

A short description of assay [5]: Cellular viability qHTS for adrenocortical cancer (ACC) cell line SW-13 (AID 1963989).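 Also: cells grown in serum-free medium with ITS supplement; % is scaled to controls: 0 for no effect and ±100 for the full control effect; nearly all actives have a fitted effect of over 65% in size.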 The settings on record: SW-13 ACC cells viability, CellTiter-Glo, 48 h; activity (max response): stronger effect = lower value. Put shortly: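 Compound titrations (up to 46 uM final, in DMSO) were applied to SW-13 cells for 48 h at 37C/5% CO2. Reading used CellTiter-Glo after 20 min at room temperature; fitted curves yielded IC50 and efficacy.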

Assay [6] can be described thus: Cellular viability qHTS for adrenocortical cancer (ACC) cell line NCI-H295R (AID 1963990).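 Also: 0% = DMSO only wells and -100% = full killing with cytotoxic reference compound; nearly all actives have a fitted effect of over 60% in size.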 The settings on record: CellTiter-Glo ATP luminescence, 48 h; series mostly up to 46.1 µM. Put shortly: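 Readout: CellTiter-Glo luminescence, 20 min RT. Exposure: 48 h, 37C/5% CO2. Cells: NCI-H295R, ITS-DMEM serum-free. Range: up to 46 uM. Analysis: 4PL fit, IC50 plus efficacy.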

The nature of assay [7]: Quantitative highthroughput screen to assess conditional lethalithy of P12 Ichikawa cells grown in Human Plasma-Like Medium with dialyzed fetal bovine serum (HPLM+ds) (AID 1963879). Also: nearly all actives have a fitted effect of over 35% in size. The settings on record: ATP luminescence, 48 h; Potency: viability; series mostly up to 45.8 µM. The procedure, abridged:
as §1

Assay [8] is described as follows: Quantitative highthroughput screen to assess conditional lethalithy of P12 Ichikawa cells grown in RPMI1640 with untreated serum (RPMI+s) (AID 1963881). Also: nearly all actives have a fitted effect of over 35% in size. Also: potency is read from the fitted curve at half-maximal effect.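 As to Viability: 100% = DMSO wells and 0% = empty wells without cells.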 The following applies: ATP luminescence, 48 h; Potency: viability; series mostly up to 45.8 µM. The procedure, abridged:
as §1

Assay [9] can be described thus: Quantitative highthroughput screen to assess conditional lethalithy of SEM cells grown in Human Plasma-Like Medium with dialyzed fetal bovine serum (HPLM+ds) (AID 1963882). Also: nearly all actives have a fitted effect of over 35% in size. Also: potency is read from the fitted curve at half-maximal effect. The settings on record: SEM B-ALL cells in HPLM+ds, CellTiter-Glo viability, 48 h; series mostly up to 45.8 µM. Put shortly:
as §1

Assay [10] can be described thus: Quantitative highthroughput screen to assess conditional lethalithy of SEM cells grown in RPMI1640 with dialyzed fetal bovine serum (RPMI+ds) (AID 1963884). Also: nearly all actives have a fitted effect of over 35% in size. Also: potency is read from the fitted curve at half-maximal effect.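 As to Viability: 100% = DMSO control wells and 0% = empty wells without cells.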 The following applies: SEM B-ALL cells, RPMI+dialyzed FBS, CellTiter-Glo viability, 48 h; series mostly up to 45.8 µM. The procedure, abridged:
as §1

Assay [11] in a line: Quantitative highthroughput screen to assess conditional lethalithy of P12 Ichikawa cells grown in RPMI1640 with dialyzed fetal bovine serum (RPMI+ds) (AID 1963880). The settings on record: ATP luminescence, 48 h; Potency: P12-Ichikawa viability; series mostly up to 45.8 µM. Put shortly:
as §1

Assay [12] can be described thus: Quantitative highthroughput screen to assess conditional lethalithy of SEM cells grown in RPMI1640 with unreated serum (RPMI+s) (AID 1963883). Also: nearly all actives have a fitted effect of over 35% in size. Also: potency is read from the fitted curve at half-maximal effect.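 As to Viability: 100% = DMSO wells and 0% = empty wells without cells.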 The settings on record: SEM B-ALL cells, CellTiter-Glo viability, 48 h; series mostly up to 45.8 µM. The procedure, abridged: as §1

For `CC1(C)O[C@@H]2C[C@H]3[C@@H]4CCC5=CC(=O)C=C[C@]5(C)[C@@H]4[C@@H](O)C[C@]3(C)[C@]2(C(=O)CO)O1`, the Potency entry in assay [1], in [2], in [3], in assay [4] and in assay [6] was “inactive” each time. Besides, the activity (max response) in [5] is -5.21%.
Regarding `Nc1nc(OCc2ccccc2)c2[nH]cnc2n1`, the Potency in [1] is 20.9 µM (active). The Potency entry in [2], in [4], in assay [7], in [8], in assay [9] and in [10] was “inactive” each time. Also, in assay [6], the Potency result was “inactive”. Also, the activity (max response) in assay [5] was -9.18%.
Regarding `CCCCCCCCCCCCCCCC(=O)O[C@H]1[C@@H](O)[C@@H](O)[C@@H]([C@H](NC(=O)[C@@H]2C[C@@H](CCC)CN2C)[C@H](C)Cl)O[C@@H]1SC`, the figures for the Potency in assay [1] and in assay [2] were 23.5 µM (active) and 11.8 µM (active), respectively. In addition, the Potency entry in assay [7], in assay [11], in [8], in assay [9], in assay [12] and in assay [10] was “inactive” in each case. The Potency result in [6] is “inactive”. Further, the activity (max response) in [5] is 13.6%.
For `O=c1cc(-c2ccc(O)c(O)c2)oc2cc(O)cc(O)c12`, the Potency in [1] is 7.42 µM (active). The Potency entry in assay [2], in assay [4], in assay [7], in [11], in assay [8] and in assay [9] was “inactive” throughout. The Potency result in assay [12], in [10] and in assay [6] was “inactive” throughout.
Turning to `O=S(=O)(c1cccc2cnccc12)N1CCCNCC1`, the Potency result in [1], in [2], in assay [3], in assay [8], in assay [9] and in assay [10] was “inactive” in each case. For the same compound, the Potency result in assay [6] was “inactive”. Also, the activity (max response) in assay [5] is 2.02% and -0.384%.
With `CS(=O)(=O)c1ccc(-c2cnc(N)c(C(=O)Nc3ccccc3)n2)cc1`, the Potency in assay [1] was 2.91 µM (active); in assay [8], 8.33 µM (active); in [9], 8.33 µM (active); in assay [12], 9.35 µM (active); in assay [10], 8.33 µM (active). Further, the Potency result in assay [2] and in assay [7] was “inactive” each time.
As to `Cc1nc2ccc(C(=O)N3CCC4(CC3)CC(=O)c3c(cnn3C(C)C)C4)cc2[nH]1`, the Potency in [1] was 20.9 µM (active). Moreover, the Potency entry in [2], in assay [3] and in assay [6] was “inactive” each time.
